Bioassay records from PubChem.
NALP3 yeast inh = inhibitors of NALP3 inflammasome in yeast | Yeast reconstituted NLRP3/ASC/caspase-1, beta-gal luminescence, 24 h | inhibition, % at 10 µM | hit rate 0.39% among 330,000 | AID 2825;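 active = inhibition of 50% or more; inactive = inhibition below 50%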;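 note: plate controls were induced DMSO wells for no effect and uninduced yeast grown without galactose for full effect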
GASC-1 inh = inhibitors of human GASC-1 (JMJD2C) demethylase. Q9H3R0. GST-JMJD2C(1-420) H3K9me3 demethylation, DELFIA europium. inhibition, % at 2.35 µM. hit rate 0.069% among 330,000. AID 2099;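 active = more than half of a compound's replicate wells show inhibition beyond 50%, single wells judged on their own value; inconclusive = some, but no more than half, of replicates pass 50% inhibition; inactive = no replicate passes 50% inhibition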;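 note: signal counts dimethyl H3K9 product captured on neutravidin plate; 0% = median of DMSO wells and 100% = 0.3 times that DMSO median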
Target sequence (Q9H3R0 1-420 limits assumed): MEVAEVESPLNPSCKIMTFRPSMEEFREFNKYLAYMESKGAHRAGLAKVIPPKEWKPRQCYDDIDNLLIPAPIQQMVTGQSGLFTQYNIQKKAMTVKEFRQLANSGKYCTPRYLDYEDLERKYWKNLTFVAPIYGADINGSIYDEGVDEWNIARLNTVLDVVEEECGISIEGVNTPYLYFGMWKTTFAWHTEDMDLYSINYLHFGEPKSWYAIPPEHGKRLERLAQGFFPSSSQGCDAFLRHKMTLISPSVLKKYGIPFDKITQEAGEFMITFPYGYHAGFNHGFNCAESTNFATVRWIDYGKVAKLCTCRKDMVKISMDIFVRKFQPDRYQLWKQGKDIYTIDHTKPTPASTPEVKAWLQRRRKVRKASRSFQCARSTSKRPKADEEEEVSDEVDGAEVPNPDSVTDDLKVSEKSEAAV
Efflux pump mplx = antifungal efflux pump inhibition, Nile Red retention | S. cerevisiae Candida pump triplex | inhibition, % at 10 µM | hit rate 0.44% among 330,000;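 active = plate passing quality check with inhibition over a set limit, or well fluorescence over plate mean plus 4 SD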;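 note: Nile Red retained in pooled yeast measured as flow cytometry median fluorescence; 0% = buffer negative control and 100% = Enniatin B positive control; higher means more Nile Red kept so more efflux inhibition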
HDAC3 inh = blocks human histone deacetylase 3 | O15379 | recombinant HDAC3, fluorogenic peptide/trypsin coupled, fluorescence | inhibition, % at 8.3 µM | hit rate 0.15% among 320,000; in the data active = inhibition above about 26%, passing the limit was not always enough; inconclusive = no clear call, values can overlap the other calls
PolyA inhibitor = yeast polyadenylation inhibition. S. cerevisiae SKY197-pL101 polyadenylation reporter, beta-gal luminescence; efflux-impaired pdr1/pdr3 knockout yeast; score 100 = 6 SD above DMSO. activity score, % at 12 µM. hit rate 0.02% among 300,000;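 active = lowest replicate activity score at least 50, where 100 means six control SD above control mean; inconclusive = lowest score under 50 but half or more replicates reach 50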;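 note: yeast exposed to compound for 9 h at 30 °C; higher score means more reporter readthrough which indicates perturbed polyadenylation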
NALP1 yeast inh = blocks the NALP1 inflammasome reconstituted in yeast | hit rate 0.61% among 280,000 | S. cerevisiae NALP1/ASC/caspase-1 growth, X-gal OD620, 72 h | AID 2071 | inhibition, % at 10 µM; in the data active = inhibition mostly above about 24%, no sharp cut-off; inactive = mostly below about 32%
Cmpd fluor yeast = flagged as fluorescent in efflux inhibitor counter-screen. hit rate 4% among 1,700. S. cerevisiae AD/pABC3, compound fluorescence, flow cytometry. shares compounds with Efflux pump mplx. fluorescence ratio to DMSO, % at 10 µM. AID 588517;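 active = fluorescence ratio to DMSO above its plate's cutoff, the plate mean ratio plus 5 SD, cut at about 210% in these data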;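 note: unstained yeast with no Nile Red so the signal is compound autofluorescence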
CaMdr1 efflux inh = blocks the Candida albicans Mdr1 efflux pump in yeast; shares compounds with Efflux pump mplx; S. cerevisiae AD/CaMDR1, Nile Red efflux, flow cytometry; inhibition, % at 10 µM; hit rate 1% among 1,700; AID 588518; in the data active = inhibition above about 26%;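 note: 0% = DMSO vehicle and 100% = reference inhibitor; higher means more Nile Red retained so more efflux inhibition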
CaCdr2 efflux inh = inhibitors of Candida albicans Cdr2 efflux pump. shares compounds with Efflux pump mplx. S. cerevisiae AD/CaCDR2, Nile Red retention, flow cytometry. Nile Red retention ratio vs DMSO, % at 10 µM. hit rate 4% among 1,700. AID 588520; in the data active = Nile Red retention ratio vs DMSO above about 190%;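 note: higher ratio means more blocking of Cdr2 efflux of the dye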
CaCdr1 efflux inh = Candida Cdr1 efflux pump inhibition | shares compounds with Efflux pump mplx | S. cerevisiae AD/CaCDR1, Nile Red efflux, flow cytometry | inhibition, % at 10 µM | hit rate 1% among 1,700;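 active = inhibition above the screen-wide mean plus twice its standard deviation, cut at about 32% in these data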
* hit, by the source's call; ? = inconclusive; . = no result given. Only some compounds are listed: those with a hit (about 1.5% of all), similar ones and a draw of the others.

SMILES	NALP3 yeast inh	GASC-1 inh	Efflux pump mplx	HDAC3 inh	PolyA inhibitor	NALP1 yeast inh	Cmpd fluor yeast	CaMdr1 efflux inh	CaCdr2 efflux inh	CaCdr1 efflux inh
CCCCNC(=O)C(Cc1ccccc1)NS(=O)(=O)c1ccc2c(c1)c(=O)n(C)c(=O)n2C (centres undefined)	15	-2	1.8*	1	.	18	100	0	87	0
Cc1noc2ncnc(Oc3ccc4ccccc4c3)c12	29	2	0	-3	-9	6	.	.	.	.
COc1cccc(NC(=O)C/C(C)=N/NC(=O)c2ccccc2Cl)c1	15	-5	0.8*	-3	-1	.	100	0	94	0
CC(C)(C)c1nc(SCC(=O)NC2CCCC2)c2ccccc2n1	9	-4	0	3	-6	15	.	.	.	.
CC(C(=O)O)c1ccc(C(=O)c2cccs2)cc1 (centres undefined)	5	4	0	8	.	.	.	.	.	.
C[C@@]12C(=O)Nc3ccc(Cl)cc3C(=O)N1[C@H]1c3cc(Cl)ccc3OC[C@@H]1[C@@H]2c1ccccc1	4	-100	0	2	.	.	103	0	116	0
Cc1ccc(CNC(=O)Cn2cnc3c(NC(=O)OCc4ccccc4)ncnc32)o1	9	5	0	-6	.	.	.	.	.	.
FC(F)(F)c1nc(-c2ccncc2)ncc1-c1nnnn1-c1ccccc1	15	-4	0	2	-6	20	.	.	.	.
COc1ccc(C2CC(c3ccccc3)=NN2C(=O)COC(=O)c2cccc(N)c2)cc1 (centres undefined)	-9	-10	0	-6	.	.	.	.	.	.
Cc1cc(C)c(S(C)(=O)=O)c(Oc2cccc(Cl)c2)n1	-1	1	0	8	-10	31	.	.	.	.
COc1cc(N)ccc1Cc1ccc(N)cc1OC	37	36	0.5*	-2	9	12	101	0	114	0
CC(/C=C1\SC(=S)N(NC(=O)c2ccncc2)C1=O)=C\c1ccccc1	10	8	0	0	-15	35	88	0	87	0
O=S(=O)(Nc1cc(Sc2ncn[nH]2)c(O)c2ccccc12)c1ccccc1	36	.	.	.	.	-8	100	0	96	0
O=c1/c(=C/c2ccco2)sc2nc(-c3ccccc3Br)nn12	8	.	0	1	.	13	99	0	99	0
COc1ccc([C@H]2CC(=O)C=C(c3cc(OC)ccc3OC)C2)cc1	29	.	0	-4	.	.	.	.	.	.
Cn1cc(Br)c(C(=O)Nc2sc3c(c2C(N)=O)CCC3)n1	18	-3	0	7	15	18	100	0	93	0
O=C(CC12CC3CC(CC(C3)C1)C2)NCc1ccncc1	11	-39	0	-1	1	7	.	.	.	.
CCCc1cc(=O)oc2cc(OCC(=O)NCC(O)c3ccccc3)ccc12 (centres undefined)	7	1	0	-1	4	11	.	.	.	.
S=C(NCC1CCCO1)N1CCN(c2ccccc2)CC1 (centres undefined)	12	-11	0	0	10	-1	.	.	.	.
O=C(CSc1nnc(Cc2cccs2)n1Cc1ccco1)Nc1cc(Cl)cc(Cl)c1	6	0	0	12	4	13	114	0	118	0
O=C(/C=C/c1ccccc1[N+](=O)[O-])NCCc1ccc(F)cc1	27	-6	0.4*	-1	-7	10	88	0	184	0
O=C(CSc1n[nH]c(-c2ccc(Br)cc2)n1)N1CCOCC1	-5	-5	0	-5	.	.	.	.	.	.
CC(C)C(NC(=O)C1CC(=O)N(Cc2ccccc2)C1)c1nc2ccccc2[nH]1 (centres undefined)	7	-2	0	-1	.	.	.	.	.	.
COc1ccc([C@@H]2Sc3ccccc3N(CCN(C)C)C(=O)[C@@H]2OC(C)=O)cc1	7	-3	0	2	5	13	114	0	114	0
COc1ccc(N2CCN(C(=O)c3ccc(COc4ccc([N+](=O)[O-])cc4)o3)CC2)cc1	44	-11	.	.	6	2	.	.	.	.
SMILES	NALP3 yeast inh	GASC-1 inh	Efflux pump mplx	HDAC3 inh	PolyA inhibitor	NALP1 yeast inh	Cmpd fluor yeast	CaMdr1 efflux inh	CaCdr2 efflux inh	CaCdr1 efflux inh
CCOC(=O)Cc1cc(-c2ccc(OC)cc2)nc2ccc3ccccc3c12	15	29	10*	-5	13	18	91	0	106	0
CC(C)CCNC(=O)c1onc(CSc2ccccn2)c1C(=O)NCCC(C)C	6	-2	0.6*	5	-7	.	104	0	102	0
O=S(=O)(NCCC1=CCCCC1)c1ccc(OC(F)(F)F)cc1	12	4	0	7	-11	.	.	.	.	.
O=C(Cn1nc(-c2ccc(F)cc2)ccc1=O)Nc1ccc2c(c1)OCCO2	9	-8	0	2	3	2	.	.	.	.
Cc1cc(-c2nn(-c3ccccc3F)cc2CNCCc2cnc[nH]2)c(C)s1	-5	6	0	5	4	-12	.	.	.	.
CCOCCCNS(=O)(=O)c1cc(Br)cc2c1N(C(=O)C1CC1)CC2	1	2	0	1	-2	19	.	.	.	.
CC1CCc2c(C(=O)Nc3ccc(OC(F)(F)F)cc3)csc2C1 (centres undefined)	24	-5	19*	-3	9	21	99	0	104	0
O=C(NC1CCCc2ccccc21)c1cccc(S(=O)(=O)N2CCN(c3ccccc3)CC2)c1 (centres undefined)	3	8	1.9*	2	22	-12	113	0	114	0
Cc1ccc(C(C)NC(=O)c2c(-c3ccccc3)noc2C)cc1C (centres undefined)	13	4	5.7*	-3	12	12	75	0	91	0
N#Cc1ccccc1S(=O)(=O)N1CCC(C(=O)NCc2ccccc2CN2CCCC2)CC1	0	-8	0	2	.	.	.	.	.	.
Nc1ccn(CC(=O)NCCc2ccccn2)c(=O)n1	7	3	2.8*	-3	.	.	100	0	104	0
COc1ccc(C(=O)OCC(=O)c2ccc3c(c2)NC(=O)CO3)cc1OC	7	0	0	-1	.	.	.	.	.	.
COc1ccc(C)cc1-n1nnnc1SCC(=O)NC1CCCC1	15	.	.	.	.	.	.	.	.	.
